Laboratory results as given in PubChem BioAssay (EPA / NIEHS).
Values joined by “and” are separate entries in the source; they are usually repeats but may differ in a detail not shown here. Equal values may be shown once. More than one record can exist for a structure, and the calls need not agree. Active and inactive are the calls of the source. The calls were made as follows: active = hit-call score of the fitted dose curve at least 0.9, where 1 is the maximum; inconclusive = response in the unintended direction; inactive = score below 0.9.

Test system: rat CYP2B1, gene 24300
Assay: NVS_ADME_rCYP2B1: NovaScreen (NVS) CYP450-related Enzyme Activity (ADME) Assay for rat CYP2B1 (AID 2283117)
Procedure: NVS_ADME_rCYP2B1 is a biochemical, single-readout assay that uses extracted gene-proteins in a cell-free assay. Measurements were taken 0.75 hour after chemical dosing in a 96-well plate.NVS_ADME_rCYP2B1 is one of one assay component(s) measured or calculated from the NVS_ADME_rCYP2B1 assay. It is designed to make measurements of enzyme activity, a form of enzyme reporter, as detected with fluorescence intensity signals by Fluorescence technology.Data from the assay component NVS_ADME_rCYP2B1 was analyzed into 1 assay endpoint. This assay endpoint, NVS_ADME_rCYP2B1, was analyzed in the positive analysis fitting direction relative to Acetonitrile as the negative control and baseline of activity. Using a type of enzyme reporter, loss-of-signal activity can be used to understand changes in the enzymatic activity as they relate to the gene Cyp2b1. Furthermore, this assay endpoint can be referred to as a primary readout, because this assay has produced multiple assay endpoints where this one serves a enzymatic activity function. To generalize the intended target to other relatable targets, this assay endpoint is annotated to the cyp intended target family, where the subfamily is xenobiotic metabolism.
Binding assays used specific radioligands (tritiated, iodinated) with non-radioactive competitive displacement ligands in agonist or antagonist protocols (as indicated) and various reference compounds and inhibitors to titrate specific binding to receptors and transporters. Most enzyme assays (CYPs, kinases, phosphatases, proteases, HDACs) used recombinant protein and specific substrates (fluorescence mostly, some colorimetric and radioactive) and inhibitors, followed by a biochemical separation of substrate and product. All assays for the biochemical HTS were initially run in duplicate at a single concentration (10 uM for CYP450 assays and 25 uM for all others). Assay-chemical combinations meeting a pre-defined threshold (e.g., 30% inhibition and other criteria defined below) were then run in singleton concentration-response format with maximum concentration of 20 uM for CYPs and 50 uM for all others. Each assay was run with positive and negative controls, and concurrent controls on every plate. The follow-up (secondary) screen tested active chemical-pairs in concentration series, as well as a few additional assays not tested in the primary screen, some selected negative inactives, and several cases re-run in the concentration series for confirmatory purposes.

Structure (SMILES) | AC50 | outcome
NC(=NCCCCCCN=C(N)/N=C(\N)Nc1ccc(Cl)cc1)/N=C(\N)Nc1ccc(Cl)cc1 | 5.93 µM (active) | 
CC(=O)O[C@]1(C(C)=O)CC[C@H]2[C@@H]3C=C(Cl)C4=CC(=O)[C@@H]5C[C@@H]5[C@]4(C)[C@H]3CC[C@@]21C |  | inactive
BrC1CCC(Br)C(Br)CCC(Br)C(Br)CCC1Br (stereo not drawn) |  | inactive
C[C@]12CC[C@@H]3c4ccc(O)cc4CC[C@H]3[C@@H]1CC[C@@H]2O | 14.1 µM (active) | 
CCN(CC)CCOc1ccc(C(=C(Cl)c2ccccc2)c2ccccc2)cc1 | 7.35 µM (active) and 7.71 µM (active) | inactive
N#CSCSc1nc2ccccc2s1 | 3.96 µM (active) | 
CCCCCCC(C)OC(=O)COc1nc(F)c(Cl)c(N)c1Cl (stereo not drawn) | 6.09 µM (active) | 
CCCCCCCCCCCCCC[P+](CCCC)(CCCC)CCCC | 6.5 µM (active) | 
O=c1c(-c2ccc(O)cc2)coc2cc(O)cc(O)c12 |  | inactive
CC(C)(C)[C@@H](O)[C@@H](Cc1ccc(Cl)cc1)n1cncn1 | 1.35 µM (active) | 
CC(=O)[C@H]1CC[C@H]2[C@@H]3CCC4=CC(=O)CC[C@]4(C)[C@H]3CC[C@]12C |  | inactive
Cc1cc(O)cc(C)c1Cl | 16.7 µM (active) | 
C=CCOC(Cn1ccnc1)c1ccc(Cl)cc1Cl (stereo not drawn) | 0.0108 µM (active) | 
Oc1ccc(C(c2ccc(O)cc2)C(Cl)(Cl)Cl)cc1 | 9.18 µM (active) | 
C#CCOC(=O)[C@@H](C)Oc1ccc(Oc2ncc(Cl)cc2F)cc1 | 1.36 µM (active) | 
C#C[C@]1(O)CC[C@H]2[C@@H]3CCc4cc(O)ccc4[C@H]3CC[C@@]21C | 2.5 µM (active) and 4.16 µM (active) and 1.77 µM (active) | 
CCCCOC(=O)C(C)Oc1ccc(Oc2ccc(C(F)(F)F)cn2)cc1 (stereo not drawn) |  | inactive
